The values that follow come from PubChem BioAssay AID1789 (The Scripps Research Institute Molecular Screening Center, 2009).

In all, about 290,000 compounds went through this assay and about 2,700 (0.93%) were called active. The sample holds actives, similar compounds and a random draw of the others, so the mix is not that of the screen. A number with no mark means an inactive call.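 How the source made its calls: active means inhibition above the screen-wide mean plus 3 SD, computed separately per campaign (cut at about 16% in these data); inactive means the rest.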

In the experiment the test system is Heat shock protein HSP 90 (rabbit reticulocyte lysate; luciferase refolding). Briefly: inhibitors of HSP90 chaperone activity – cell lysate, luminescence, primary screen (AID 1789).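 Further: 0% = DMSO wells and 100% = 60 µM geldanamycin wells; inhibitors lower the luminescence because luciferase stays unfolded.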 To be noted: 3 h, at 5.6 µM, stronger effect = higher value.
By inhibition is commonly meant the change of the read-out against control, counted positive when it falls. For `COc1ccc(C2NC(=S)NC3=C2CCc2ccccc23)cc1OC` (stereo not drawn), the inhibition is -4.91%.

For `COCCN(C(=O)CCC(=O)Nc1nccs1)C(C(=O)NCCC(C)C)c1ccc(F)cc1` (stereo not drawn), the inhibition was 2.45%.

Consider `COC(=O)c1sc(NC(=S)NC(=O)c2ccc(C)cc2)nc1C`, for which the inhibition is 1.68%.

Regarding `CC(C)CNC(=O)CC(c1ccccc1)c1c(O)ccc2ccccc12` (stereo not drawn), the inhibition was -0.94%.

Consider `COc1ccccc1CN1CCCC(N2CCN(c3ccc(F)cc3)CC2)C1` (stereo not drawn), for which the inhibition is -1.44%.

Turning to `NS(=O)(=O)c1cccc(NC(=O)CSc2nc3ccccc3n2-c2ccccc2)c1`, the inhibition is 2.1%.

With `CCN1CCN(Cc2nc3c(c(=O)n(C)c(=O)n3C)n2CC(=O)c2ccccc2)CC1`, the inhibition was 0.91%.

As to `O=C(OCCN=C1NS(=O)(=O)c2ccccc21)c1cccc([N+](=O)[O-])c1`, the inhibition was -0.96%.

As for `O=[N+]([O-])/C=C/c1ccc2c(ccn2Cc2ccccc2)c1`, the inhibition is 21.8% (active).

For the compound `Cc1ccc(C(=O)COC(=O)c2cccc(N3C(=O)c4c(C)nc5ccccc5c4C3=O)c2)cc1C`, the inhibition is 21.8% (active).

Consider `Cc1ccc(NC(=O)C2CCCN2C(=O)OCc2ccccc2)cc1C` (stereo not drawn), for which the inhibition is -2.49%.

`Cc1sc2ncn(CC(=O)NCCCC(=O)N3CCN(c4ccccc4F)CC3)c(=O)c2c1C`: the inhibition is -3.37%.

Consider `COc1ccccc1NC(=O)CN(c1ccccc1OC)S(=O)(=O)c1ccccc1`, for which the inhibition was 0.43%.

With `CC(C)CNC(=O)CC(NCC(C)C)C(=O)O` (stereo not drawn), the inhibition is 21.9% (active).

Consider `COCc1cc(=O)[nH]c2cc(NC(=O)C(F)(F)F)c(C)cc12`, for which the inhibition was 43.6% (active).

Consider `CCCN1C2CCCC1CC(NC(=O)NC13CC4CC(CC(C4)C1)C3)C2` (stereo not drawn), for which the inhibition is 2.81%.

Turning to `CCOC(=O)CSc1nc2ccc(C)cc2[nH]1`, the inhibition is 1.44%.

As for `Clc1ccc(-c2cc(-c3ccccn3)on2)c(Cl)c1`, the inhibition was 38.6% (active).

Take `O=c1c2ccccc2nc2n1C1(CCCCC1)Cc1ccccc1-2`: the inhibition is 4.03%.

`O=C(O)c1ccc(/C=N/Nc2nc(N3CCCCC3)nc(N3CCCCC3)n2)cc1`: the inhibition was 1.51%.

`O=C(Oc1cccc(O)c1)C1CCCCC1`: the inhibition was 2.03%.

In the case of `Cc1cccc(NC(=O)/C=C/c2ccc3c(c2)OCO3)n1`, the inhibition is 22.8% (active).

As to `COc1cc(C2C(C(=O)OCCC#N)=C(C)NC3=C2S(=O)(=O)c2ccccc23)cc(OC)c1OC` (stereo not drawn), the inhibition was 3.37%.

As for `C=CCN1CCN(C(=O)CCCc2ccccc2)CC1`, the inhibition is 39.7% (active).

Consider `COC(=O)c1sc(NC(=O)c2csc3c2CCCC3)nc1C`, for which the inhibition is 35.7% (active).

`COC(=O)[C@@H](Cc1ccccc1)NC(=O)NCCc1ccccc1`: the inhibition was 5.73%.

Take `O=C(Cn1ncc(N2CCCC2)c(Br)c1=O)c1ccc(Cl)cc1`: the inhibition is -0.91%.

Consider `O=C(C1CCC1)N1CCN(c2ccccc2)CC1`, for which the inhibition is -0.73%.

With `CCN(CC)C(=O)c1sc2nc(-c3ccccc3)ccc2c1N`, the inhibition was 16.5% (active).

In the case of `C=C(C)COc1ccc(-c2ncncc2-c2ccc(OC)cc2)c(O)c1`, the inhibition is 3.58%.

For the compound `Cc1sc2nc(COC(=O)C(NC(=O)c3ccc(Cl)cc3Cl)C(C)C)[nH]c(=O)c2c1C` (stereo not drawn), the inhibition is -3.91%.

Regarding `COC(=O)c1ccccc1NC(=O)CSc1n[nH]c(-c2ccncc2)n1`, the inhibition was -0.92%.

As for `O=C(NC(=O)N1CCOCC1)c1ccccc1`, the inhibition is 0.55%.

For `CCCS(=O)(=O)N1CCCC(C(=O)NCc2ccco2)C1` (stereo not drawn), the inhibition was -2%.

In the case of `COc1ccc(-c2cc(=O)oc3cc(OC(C)C(=O)Nc4ccc(CN5CCOCC5)cc4)ccc23)cc1` (stereo not drawn), the inhibition is -1.3%.

Turning to `COc1cc(/C=N/NC(=O)c2cc(C)n(-c3ccc(F)cc3)c2C)cc(OC)c1O`, the inhibition is 6.31%.

Consider `CC(NCC(=O)Nc1cc(Cl)cc(Cl)c1)c1ccccc1` (stereo not drawn), for which the inhibition is 10.2%.

With `COc1cc(C(=O)OCC(=O)NC(C)CCc2ccccc2)cc(OC)c1OC` (stereo not drawn), the inhibition was 0.2%.

As to `COc1cc(/C=N/NC(=O)c2ccccc2)ccc1OS(=O)(=O)c1ccccc1`, the inhibition is -0.09%.

Regarding `CCN(C(=O)Cc1c(C(=O)O)n(CC)c2ccccc12)c1ccccc1C`, the inhibition was -6.6%.

Take `CCOC(=O)C1=C(c2ccc(OC)cc2)C(=O)c2ccccc2C1=O`: the inhibition is 87.2% (active).

Turning to `C=CCN(C(=O)Nc1ccc2c(c1)nc(C)n2C)c1ccccc1`, the inhibition was 2.61%.

As to `COc1ccc(Cc2cc(-c3ccc(F)cc3)n[nH]c2=O)cc1`, the inhibition was -1.15%.

Turning to `O=C(Nc1ccn(Cc2ccccc2)n1)c1n[nH]c([N+](=O)[O-])c1Cl`, the inhibition was 22.3% (active).

Turning to `O=C(CN1CCN(c2ccccn2)CC1)N1CCc2ccccc21`, the inhibition was 2.52%.

As to `O=C(c1ccncc1)c1ccc([N+](=O)[O-])cc1`, the inhibition was 1.75%.

Take `NC1=NN(c2cccc(C(=O)O)c2)C(=O)C1`: the inhibition was 3.9%.

As for `CC(C)c1nc2ccc(C(=O)O)cc2[nH]1`, the inhibition is 37.9% (active).

Take `CCCOc1ccc(C(=O)NCCc2ccccc2)cc1`: the inhibition was 20.7% (active).

For `COc1ccc(NC(=O)c2ccco2)cc1NC(=O)c1ccc(C#N)cc1F`, the inhibition is -0.59%.

For `C=CCn1c(C)cc(C(=O)CN2C(=O)c3ccccc3C2=O)c1C`, the inhibition was -0.12%.

Consider `COc1cccc(C(=O)N/N=C(\C)c2cccc(NC(=O)c3ccc(F)cc3)c2)c1OC`, for which the inhibition is -0.84%.

Consider `CC(=O)c1ccc(N2CCN(C(=O)CCc3ccccc3)CC2)cc1`, for which the inhibition was -1.79%.

`O=C(CSC(=S)N1CCOCC1)c1ccccc1`: the inhibition is 34.1% (active).

In the case of `CCCCOc1ccc(-c2nnc(-c3ccco3)o2)cc1`, the inhibition was -4.76%.

In the case of `Cc1ccc(-c2cn3cc([N+](=O)[O-])ccc3n2)cc1`, the inhibition is 26.2% (active).

As to `COCC(=O)Nc1c(C(=O)N2CCCC2)oc2ccccc12`, the inhibition is -3.81%.

As for `COc1ccc(Cl)cc1NC(=O)CN1CCN(C(=O)N2CCOCC2)CC1`, the inhibition was -1.78%.

As for `COc1ccc(C(=S)Nc2ccccc2)cc1`, the inhibition is -0.81%.

As for `NC(=O)Cc1ccc2c(c1)[nH]c1ccccc12`, the inhibition is 5.37%.

On to `COc1cccc2c(C)c(C(=O)O)[nH]c12`, for which the inhibition is 30.8% (active).

For the compound `CCCCNC(=O)Nc1c(C)cc(SC#N)cc1C`, the inhibition was 36.7% (active).

As to `Clc1ccc(-c2ncc3ccccn23)c(Cl)c1`, the inhibition was 4.35%.

For the compound `COc1ccc(Sc2nc(-c3ccccc3)ncc2OC)cc1`, the inhibition was -2.08%.

As for `COc1ccc(N(CC(=O)NCC2CCCO2)C(=O)CCC(=O)Nc2nccs2)c(OC)c1` (stereo not drawn), the inhibition was 1.16%.

Consider `O=C(C1CCN(Cc2ccc(Cl)cc2)CC1)N1CCN(Cc2ccc3c(c2)OCO3)CC1`, for which the inhibition was 3.57%.

Turning to `CCCCCCC(=O)Nc1nc(C)c(-c2csc(Nc3cc(Cl)ccc3OC)n2)s1`, the inhibition was 4.86%.

For the compound `Cc1ccc2[nH]c3c(=O)n(CC(=O)NCCc4ccc(Cl)cc4)ncc3c2c1`, the inhibition is -1.14%.

As for `COc1ccc(/C=N/Nc2ccccc2C(=O)O)cc1`, the inhibition was 24.7% (active).

As to `O=c1oc(-c2ccccc2NS(=O)(=O)c2ccc(Cl)cc2)nc2ccccc12`, the inhibition was 0.82%.

Consider `CC(C)c1ccc(C(=O)OC2CCOC2=O)cc1` (stereo not drawn), for which the inhibition is 3.27%.

As to `CCOC(=O)c1c(-c2ccc(C)cc2)csc1/N=C(\C)C1=C(O)c2ccccc2C1=O`, the inhibition was -2.27%.

As to `CC1(C)SC2C(NC(=O)COc3ccccc3)C(=O)N2C1C(=O)O` (stereo not drawn), the inhibition was -3.05%.

As to `COc1ccc(C(=O)Nc2ccccc2C(=O)NCc2ccco2)cc1`, the inhibition is -2.57%.

Consider `COc1ccc(-c2cn3ccc(C)cc3n2)cc1`, for which the inhibition was 61.9% (active).

In the case of `Cc1cccc(N(C)C(=O)CN2C(=O)COc3ccc(S(=O)(=O)N4CCCCCC4)cc32)c1`, the inhibition is 2.46%.

Turning to `Cn1cccc1-c1nc2ccccc2n1C`, the inhibition is 2.48%.

Turning to `COc1ccc(Cl)cc1C(=O)NCC#N`, the inhibition is -11.2%.

As to `COCc1nnc(NC(=O)c2ccc3c(c2)OCO3)s1`, the inhibition was -2.47%.

As for `Cc1nc(NC(=O)c2cccc(Cl)c2)sc1-c1csc(Nc2cccc(Cl)c2)n1`, the inhibition was 67.3% (active).

Turning to `Cc1ccccc1C1CC(c2cccs2)=NN1S(C)(=O)=O` (stereo not drawn), the inhibition is -0.31%.

Take `O=S(=O)(NC1CCCCC1N1CCN(c2ccccc2F)CC1)c1ccccc1` (stereo not drawn): the inhibition was 2.71%.

On to `CCOc1cccc(-n2nnnc2-c2ccc(OC)cc2)c1`, for which the inhibition was 1.88%.

Regarding `C=CCOc1c(Br)cc(/C=N\n2nnnc2N)cc1OC`, the inhibition was 6.06%.

For `Cc1ccc(C)c(NS(=O)(=O)c2c(C)[nH]c(C)c2C(=O)N2CCCCC2)c1`, the inhibition was 3.8%.

For `O=C(C1CCCN(S(=O)(=O)c2ccc([N+](=O)[O-])cc2)C1)N1CCCCC1` (stereo not drawn), the inhibition is 6.54%.

Consider `CN(CC1CCCN(CCc2cccc(C(F)(F)F)c2)C1)C(=O)c1ccc2nc[nH]c2c1` (stereo not drawn), for which the inhibition was -5.74%.

On to `CC(=O)N1CCN(CC(C)(C)NS(=O)(=O)c2ccc(C)cc2)CC1`, for which the inhibition was -0.75%.

With `COc1cc(C(=O)N2CCN(C)CC2)cc(OC)c1OC`, the inhibition was -1.01%.

With `Cc1nc2ccc(C(=O)N/N=C/c3ccc(O)cc3)cc2[nH]1`, the inhibition is 1.87%.

For the compound `CC(NC(=O)c1ccco1)c1ccc2c(c1)OCO2` (stereo not drawn), the inhibition was -2.76%.

With `C/C(=N\Nc1nncc2ccccc12)c1ccc(Cl)c([N+](=O)[O-])c1`, the inhibition was 3.18%.

Turning to `CC1CCCCN1CCCNc1ccc(C(CC(N)=O)NC(=O)c2ccccc2)cc1[N+](=O)[O-]` (stereo not drawn), the inhibition was -2.66%.

Consider `COc1ccc(CC(=O)N/N=C(\C)c2ccccn2)cc1`, for which the inhibition was 2.53%.

In the case of `Cc1ccsc1C(=O)OCC(=O)c1cc(C)n(CC2CCCO2)c1C` (stereo not drawn), the inhibition was 82.5% (active).

As to `CCc1ccc2oc(-c3ccc(N)cc3)nc2c1`, the inhibition is 26.4% (active).

As to `Cc1ccc2c(cnn2C(=O)CCC(=O)NC2CCCC2)c1`, the inhibition is -3.9%.

As for `COc1cc(/C=N/Nc2nn3cnnc3c3ccccc23)cc(OC)c1OC`, the inhibition is -1.69%.
